# mHTT-CaM PPI inh – inhibitors of human mutant huntingtin-calmodulin interaction. AlphaScreen His-mHTT/GST-CaM binding, luminescence. hit rate 3.6% among 190,000. AID 1671202. inhibition, % at 15 µM. P42858
# Pf apPOL block – Pf-apPOL DNA polymerase inhibition | Recombinant Pf-apPOL, molecular beacon fluorescence, 1.5 h | inhibition, % at 10 µM | hit rate 0.25% among 210,000
# A number is an active result; - = inactive; . = no result shown; + = active, no number. Shown is part of a subset that was picked to be rich in hits. Cut-off read from the data, not from the text of the source: active = inhibition above about 50%; inactive = the rest.
SMILES,mHTT-CaM PPI inh,Pf apPOL block
C=CCNC(=O)c1c[nH]c2ccc(S(=O)(=O)N(C)c3ccc(C)c(C)c3)cc2c1=O,-,-
O=C(Cc1cccs1)NCCS(=O)(=O)N1CCc2ccccc2C1,-,-
Cc1nc(-c2ccc(NC(=S)Nc3cccc(C(F)(F)F)c3)cc2)c(-c2ccccc2)o1,.,-
COc1cccc(-c2nn(CC(=O)N3CCc4ccccc43)c(=O)c3nc(C)sc23)c1,-,-
Cc1noc(C)c1S(=O)(=O)N1CCC(CC(=O)NCCN2CCCCC2)CC1,-,-
Cn1c(N2CCCC(C(=O)NCCC3=CCCCC3)C2)cc(=O)n(C)c1=O (stereo not given),-,-
CN1C(=O)c2cccnc2Sc2cc(C(=O)NC3CCCCC3)ccc21,-,-
CCCC1CCC2(CCCN2CCOC(=S)Nc2cccc(Cl)c2)CC1 (stereo not given),-,-
CCOc1cc2c(c([N+](=O)[O-])c1)NC(c1ccc([N+](=O)[O-])cc1)C1CC=CC21 (stereo not given),50,-
COc1ccc(C2NC(=O)NC(C)=C2C(=O)Nc2ccc(C)c(Cl)c2)cc1OC (stereo not given),54,-
Cc1ccc(NC(=O)CN2CCN(C3c4ccccc4-c4ccccc43)CC2)cc1F,-,-
CC(C)S(=O)(=O)Nc1ccc2c(c1)CN(C(=O)c1ccco1)CC2,-,-
COCCCN1C(=O)c2ccc(C(=O)Nc3ccc([N+](=O)[O-])cc3)cc2C1=O,-,-
Cc1nc2cc(NC(=O)Cc3csc(NC(=O)c4ccc(=O)[nH]c4)n3)ccc2s1,59,-
CCOc1ccc(CN2CCC(C(=O)NCCc3ccccc3)CC2)cc1,-,-
COc1ccccc1[C@H]1C(c2cccc(C)c2)=NN(c2ccccc2)[C@@H]1CO,86,-
COC(=O)Cc1cc(OC)c(OC)cc1[N+](=O)[O-],-,-
COc1cccc(/C=C2/C(=O)N(c3ccc(Cl)c(Cl)c3)N=C2C)c1O,60.0,-
CCOc1cccc2c1OC(c1ccc(F)c(F)c1)N1N=C(c3ccco3)CC21 (stereo not given),-,-
CN(C)C1=C(Nc2cccc(Cl)c2)C(=O)c2ccccc2C1=O,57.0,-
Cn1nccc1C(=O)N1CCC(c2cc(-c3ccc(F)cc3)n[nH]2)CC1,-,-
CC(C)CNC(=O)C1CCN(C2CCN(C(=O)c3ccc(Cl)cc3)CC2)CC1,-,-
Cc1nc(Nc2ccc(F)cn2)sc1C(=O)N1CCN(c2ccc(F)cc2)CC1,84,-
COc1cc(/C=C2/C(=O)N(c3cccc(Br)c3)N=C2C)ccc1OC(C)C,-,-
COc1ccc(C(CC(=O)N2CCOCC2)c2c(OC)cc(OC)c3c(-c4ccccc4)cc(=O)oc23)cc1 (stereo not given),-,-
SMILES,mHTT-CaM PPI inh,Pf apPOL block
Cc1noc(-c2ccc3c(c2)OCO3)c1C(=O)NCc1ccccc1,-,-
c1ccc(C2Nc3ccccc3C3OCCC23)cc1 (stereo not given),-,-
Cc1ccc(-c2cc(C(=O)N3CCCCCC3)ccn2)s1,-,-
O=C(Nc1nnc(-c2ccco2)o1)c1ccc([N+](=O)[O-])cc1,-,-
Cc1ccc(CNc2ccc3[nH]ncc3c2)cc1,82.4,-
COc1ccc(C2(CNC(=O)c3ccc(OC)c([N+](=O)[O-])c3)CCCC2)cc1OC,-,-
COc1ccc(C2CC(c3cc(F)ccc3O)=NN2)c(OC)c1 (stereo not given),56,-
O=C(c1cc(F)c(F)cc1Cl)N1CCN(c2ccc([N+](=O)[O-])c3cccnc23)CC1,50,-
O=C1OCCN1C(=O)[C@H]1[C@H](c2ccc(Cl)cc2)C(c2ccccc2)=NN1c1ccccc1,-,-
COc1ccc(NC(=O)C2CC(=O)N(CCc3c[nH]c4ccc(Cl)cc34)C2)c(OC)c1 (stereo not given),77,-
COc1ccc(-c2c3c(=O)n(C)c(=O)n(C)c3cn2-c2ccccc2)cc1,-,-
Cc1cccc(-n2cnc3cc(C(=O)NC4CCCC4)ccc32)c1,-,-
O=C(c1cnn2c1NC(c1ccc(Br)cc1)CC2C(F)(F)F)N1CCCC1 (stereo not given),-,-
CCCCOc1cccc(C(=O)Nc2nnc(-c3ccco3)o2)c1,60,-
Cn1c(=O)cc2c3c(c(N4CCCCC4)ccc31)C(=O)c1ccccc1-2,55,-
Cc1nc2c(C(=O)NCc3ccccc3)c[nH]n2c(=O)c1Cl,-,73
CC(C)(C)Nc1nc(Cl)nc(Nc2cccc([N+](=O)[O-])c2)n1,-,-
COc1ccc(C=Nc2c(-c3ccco3)nc3ccccn23)cc1OC,-,-
COc1ccccc1CN=Cc1[nH]c2ccc(Br)c(Cl)c2c1O,71,-
CCCC1(C)N=C(c2ccc3c(c2)OCO3)CC(c2ccccc2O)N1 (stereo not given),84.0,-
CCCC(=O)Nc1nnc(C2CC(=O)N(c3ccc(Cl)cc3)C2)o1 (stereo not given),-,-
CCN1CCn2cc(C(=O)N3CCN(c4cccc(Cl)c4)CC3)nc2C1,53,-
COc1ccc(C2CC(c3ccc(F)cc3)=NN2C(=O)CN2CCC(C)CC2)cc1 (stereo not given),-,-
Cc1ccc(-c2cn3c(CC(=O)NCc4cccs4)csc3n2)cc1,52,-
CSc1nnc2c(n1)OC(c1ccc(Br)cc1)N(C(C)=O)c1ccccc1-2 (stereo not given),75,-
SMILES,mHTT-CaM PPI inh,Pf apPOL block
O=C1C(Nc2ccccc2)=C(NS(=O)(=O)c2ccccc2)C(=O)c2ccccc21,-,-
COc1cccc(C2CC(c3ccc(Cl)cc3)=NC3(CCN(C(C)=O)CC3)N2)c1O (stereo not given),58.4,-
COc1ccc(Br)cc1CNC(=O)CN1N=C(c2ccc(Cl)cc2)CCC1=O,52,-
O=C(Nc1nnc(-c2ccc(F)cc2)o1)c1ccc(S(=O)(=O)N2CCCc3ccccc32)cc1,-,-
COc1cccc(-n2nnc(C(=O)NCCc3cccs3)c2C)c1,-,-
Cc1c(C(N)=O)nnn1-c1nonc1N,-,.
CCn1cc(Br)c(C(=O)N2CCN3CCCC3C2)n1 (stereo not given),-,.
Cc1ccc(S(=O)(=O)Nc2ccc3c(ncn3C)c2[N+](=O)[O-])cc1,-,-
CCOc1ccc(C2C(C(=O)Nc3ccccc3)=C(C)N=C3SCC(=O)N32)cc1 (stereo not given),-,-
COc1ccccc1NC(=O)C1CC(Cl)=CCC1C(=O)O (stereo not given),-,-
O=[N+]([O-])c1ccc2c(c1)CCN2C(=S)Nc1ccccc1Cl,.,-
CC(C)C1(C)N=C(c2ccc3c(c2)OCO3)CC(c2ccccc2O)N1 (stereo not given),64,-
Cc1cccc(C(=O)N2CCC(=O)N([C@H](COCc3cccc(C(F)(F)F)c3)Cc3ccccc3)CC2)c1,99.3,-
O=C1c2ccccc2C(=O)c2c1cc(S(=O)(=O)O)c(O)c2O,52,.
O=C(c1ccc(Cl)c(Cl)c1)N1CCN(c2ccc(F)cc2[N+](=O)[O-])CC1,53,-
COc1ccc(Cl)cc1NC(=O)c1cc2cccc(OC)c2oc1=O,-,-
COc1ccc(C2Nc3c(C)ccc(Cl)c3C3C=CCC32)cc1[N+](=O)[O-] (stereo not given),-,-
O=C(CSc1cn(Cc2ccccc2Cl)c2ccccc12)N1CCOCC1,-,-
CCc1cc(-c2[nH]ncc2-c2ccc(F)cc2)c(O)cc1OC,74,-
Cc1ccc(C2CC(C(F)(F)F)n3nc(C(=O)NCCc4ccccc4)cc3N2)cc1 (stereo not given),-,-
CCOc1ccc(-c2[nH]nc3c2C(c2ccccc2F)C(C#N)=C(N)O3)c(OCC)c1 (stereo not given),51.0,-
CC1CC(=O)Nc2c1c(NC(=O)c1ccc(S(=O)(=O)N3CCOCC3)cc1)nn2C (stereo not given),100,-
COc1ccccc1NC(=O)c1cc(S(=O)(=O)N2CCOCC2)ccc1Br,-,-
COc1cc(C=O)ccc1OCc1ccc(F)cc1Cl,-,-

# Screens from PubChem.
